Compound activity: PubChem BioAssay, several laboratories
Sampled rows, rich in hits. Any-hit rate of the full collection: about 5.2%.
APOBEC3A inh = inhibitors of human APOBEC3A DNA deaminase. P31941. recombinant A3A, FAM/TAMRA ssDNA deamination fluorescence. inhibition, % at 20 µM. 0.41% of 330,000 active;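 active means at least 40% inhibition at 20 µM here, with at most 30% in a related deaminase screen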
Target sequence (P31941 whole entry, looked up): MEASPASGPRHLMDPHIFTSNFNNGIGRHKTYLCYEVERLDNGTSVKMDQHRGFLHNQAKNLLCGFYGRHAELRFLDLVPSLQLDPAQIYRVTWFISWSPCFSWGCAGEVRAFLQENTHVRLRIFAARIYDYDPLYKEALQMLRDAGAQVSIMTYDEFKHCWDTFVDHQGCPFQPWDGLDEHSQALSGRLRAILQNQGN
Yeast superoxide = yeast age-related superoxide inhibition as caloric restriction mimetic; 0.18% of 330,000 active; S. cerevisiae aged cells, superoxide DHE fluorescence; stronger effect = lower value; superoxide response (% of plate mean), % at 10 µM;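 active means superoxide response under a set limit, about three screen SD below normal, cut at about 65% in these data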;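 further: yeast aged for seven days with compound at 30 °C before DHE staining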
NRP1-CendR mod = alters CendR peptide binding to human NRP-1; inhibition, % at 25 µM; 0.85% of 360,000 active; FAM-RPARPAR peptide binding to NRP-1, fluorescence polarization;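 active means inhibition or corrected inhibition above about 18%, plus a signal ratio from 0.5 to 1.5, limit read from the data, passing the limit was not always enough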
APOBEC3G inh = blocks human APOBEC3G single-stranded DNA deamination; recombinant A3G, ssDNA deamination FAM/TAMRA fluorescence; inhibition, % at 20 µM; Q9HC16; 0.28% of 330,000 active;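 active means inhibition of at least 40% at 20 µM, with no more than 30% in the related APOBEC3A deaminase screen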
ALR inh = blocks human ALR sulfhydryl oxidase activity | P55789 | purified ALR, DTT oxidation, H2O2 HRP-luminol luminescence | inhibition, % (concentration not given with the values) | 3.8% of 290,000 active | AID 485317;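 active means mean replicate inhibition above about 79%, with every replicate also reaching it, limit read from the data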
Target sequence (P55789 whole entry, looked up): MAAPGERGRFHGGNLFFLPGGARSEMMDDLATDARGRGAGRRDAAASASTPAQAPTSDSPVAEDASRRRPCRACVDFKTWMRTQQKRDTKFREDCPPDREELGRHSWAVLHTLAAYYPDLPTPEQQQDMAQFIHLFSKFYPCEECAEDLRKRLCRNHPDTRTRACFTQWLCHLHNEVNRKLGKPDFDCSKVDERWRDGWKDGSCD
M18AAP inhibitor = PfM18AAP enzyme inhibition. inhibition, % at 7.35 µM. recombinant PfM18AAP, H-Glu-NHMec fluorogenic cleavage. 1.2% of 290,000 active;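 active means inhibition above the campaign mean inhibition over all tested compounds plus 3 SD, cut at about 28% in these data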
Each line names hits and unclear results; the compound was inactive in the other large screens.

CC(=O)N1CC(=O)N=C1SCC(=O)Nc1nc(C)c(-c2ccccc2)s1	ALR inh 98.3
C=CCn1c(C)cc(C(=O)COC(=O)c2ccc3c(c2)NC(=O)CS3)c1C	ALR inh 98
Cc1cc(N)ccc1-c1cc2ccccc2oc1=O	ALR inh 99
CCn1c(=O)c(C(=O)NNC(=O)c2ccccc2F)c(O)c2ccccc21	none
CCOc1cccc(/C=N/NC(=O)c2cc(C3CC3)[nH]n2)c1O	ALR inh 98
Cc1ccc(S(=O)(=O)n2cnc(C)c2)cc1	none
O=c1cnnc(Nc2ccc(Nc3ccccc3)cc2)[nH]1	ALR inh 100
Cc1ccc(-c2csc(NC(=O)c3cccc(C)c3)c2C(=O)O)cc1	none (no result: M18AAP inhibitor)
Cc1ccc(S(=O)(=O)Oc2ccc(/C=C3/C(=N)N4C(=NC3=O)SN=C4S(C)(=O)=O)cc2)cc1	ALR inh 98
O=C(NCc1n[nH]c(=S)n1-c1ccc(Br)cc1)c1ccc(S(=O)(=O)N2CCOCC2)cc1	M18AAP inhibitor 28
COc1ccc(/C=N/NC(=O)CCc2n[nH]c(=O)[nH]c2=O)cc1O	ALR inh 99
CC1CCc2c(sc(NC(=O)C3c4ccccc4Oc4ccccc43)c2C(N)=O)C1 (stereo not drawn)	none
CCOc1ccccc1NC(=O)CN1CCC(C(=O)c2ccc(F)cc2)CC1	none
CCCCn1c2c(c(=O)n(C)c1=O)C(CC(=O)OCC(=O)Nc1cccc(C(F)(F)F)c1)C(=O)N2 (stereo not drawn)	none
CC(C)(c1ccc(O)cc1)c1ccc(O)cc1	ALR inh 91
O=C(CSc1nc2ccccc2c(=O)[nH]1)Nc1ccc(C(=O)O)cc1	none (no result: ALR inh)
Cc1ccc(C)c2[nH]c(=O)c(CN(Cc3ccc4c(c3)OCO4)Cc3nnnn3Cc3ccco3)cc12	M18AAP inhibitor 32.2
CCOC(=O)c1[nH]c2cc(OC)c(OC)cc2c1NC(=O)CN(C)C1CCCCC1	ALR inh 97.0
Cc1cccc(OCc2nnc(SCC(=O)Nc3ncc(C)s3)o2)c1	M18AAP inhibitor 31
O=c1[nH][nH]c(C(F)(F)F)c1C=Nc1ccc(Cl)cc1	none
CC(=O)Nc1cccc(NC(=O)CSc2nc(=O)n(CCN3CCOCC3)c3c2CCCC3)c1	ALR inh 99 (no result: M18AAP inhibitor)
CSCC(=O)N1CCCC(N2CCN(c3ccc(F)cc3)CC2)C1 (stereo not drawn)	none
CCC(O)c1nc2ccccc2n1CCc1ccccc1 (stereo not drawn)	none
COC(=O)[C@]1(C)N[C@H](CN(C)S(=O)(=O)c2ccc(C)cc2)[C@@H]2C(=O)N(C)C(=O)[C@@H]21	none (no result: ALR inh, M18AAP inhibitor)
Cc1cc(C(F)F)n2ncc(C(=O)NCCc3ccccc3Cl)c2n1	none
Cc1csc(NC(C)c2nc3cc(C(F)(F)F)ccc3n2CCOCCO)n1 (stereo not drawn)	NRP1-CendR mod 33 (no result: M18AAP inhibitor)
CCn1cnc2cc(NCc3ccc(N(C)C)cc3)ccc21	ALR inh 98
O=C1c2cccc3c([N+](=O)[O-])ccc(c23)C(=O)N1O	ALR inh 90
CCc1ccccc1NC(=S)N(Cc1cccs1)C1CCCC1	none
C[C@H]1CN([C@@H](C)CO)C(=O)CCCn2nncc2CO[C@@H]1CN(C)S(=O)(=O)c1ccc(Oc2ccccc2)nc1	none (no result: APOBEC3A inh, Yeast superoxide, APOBEC3G inh, ALR inh, M18AAP inhibitor)
O=C(O)CN1C(=O)/C(=C\c2cn(CC(=O)N3CCOCC3)c3ccccc23)SC1=S	none
Cc1ccc(-c2nn3c(-c4ccco4)nnc3c3ccccc23)cc1S(=O)(=O)NCC1CCCO1 (stereo not drawn)	none
CCn1c(=O)c2sccc2n2c(CCCC(=O)NCCc3ccc(S(N)(=O)=O)cc3)nnc12	none
Cc1cccc(/C=N/n2c(-c3ccccn3)n[nH]c2=S)c1	APOBEC3G inh 57.0, ALR inh 95.4 (no result: NRP1-CendR mod)
CCOc1cc(N2CCOCC2)c(OCC)cc1NC(=O)c1ccc(S(=O)(=O)N(C)C)cc1	none (no result: ALR inh)
O=C(Cn1cnc2ccccc2c1=O)N/N=C/c1ccc(Br)cc1	NRP1-CendR mod 23
Cc1ccc2occ(/C=N/NC(=O)[C@@H](N)Cc3ccccc3)c(=O)c2c1	none
COC(=O)C(F)(F)Sc1c(C)[nH]c2ccccc12	ALR inh 99.0
O=C(Nc1ccccc1N1CCCCC1)c1cnccn1	ALR inh 97
Nc1ccc2oc(=O)c(-c3ccccc3)cc2c1	ALR inh 98
O=C(NNS(=O)(=O)c1ccccc1[N+](=O)[O-])c1cc2ccccc2cc1O	NRP1-CendR mod 23
O=C(/C(=N/N=C/c1ccc(O)c(O)c1O)c1ccccc1)c1ccccc1	ALR inh 99
CCSc1ncc(Cl)c(C(=O)Nc2ccccc2OC)n1	none (no result: ALR inh)
